Whole data set: some 39,000 sequences, median “fluorescence intensity (a.u.)” near 4,300, cut for the highest 2% near 39,000. Many of the other results were omitted from the sample, so the highest values are more common in it than they were.

From PMC7819943, “Rice protein-binding microarrays: a tool to detect cis-acting elements near promoter regions in rice” come the findings set out here.

This experiment deals with T1, OsSMF1 (Oryza sativa, UniProt Q6ZLB0 1-436).
T1 sequence: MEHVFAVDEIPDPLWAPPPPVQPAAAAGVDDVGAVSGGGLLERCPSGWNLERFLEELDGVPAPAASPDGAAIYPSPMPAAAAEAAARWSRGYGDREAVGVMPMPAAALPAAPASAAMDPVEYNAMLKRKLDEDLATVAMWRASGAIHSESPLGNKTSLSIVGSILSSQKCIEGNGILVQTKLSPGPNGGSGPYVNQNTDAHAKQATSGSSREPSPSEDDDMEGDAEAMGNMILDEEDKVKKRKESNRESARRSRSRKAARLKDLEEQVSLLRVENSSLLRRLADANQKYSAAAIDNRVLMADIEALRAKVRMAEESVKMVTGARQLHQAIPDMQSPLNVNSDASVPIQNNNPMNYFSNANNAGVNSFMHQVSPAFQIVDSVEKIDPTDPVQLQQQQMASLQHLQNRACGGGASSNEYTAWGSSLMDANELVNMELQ
Kind of experiment: protein-binding microarray (RPBM); PBS, 2% BSA, 51.3 ng/ul salmon testes DNA, 50 uM zinc acetate, 200 nM TF, 25 C, 1 h; high values mean tight binding. The following applies: protein: recombinant; tags: N-terminal polyhistidine and DsRed monomer fusion (pET32a); chain copies: 2; label: CyDye5-dUTP incorporated in the synthesized complementary strand; 3' TTTTT single-stranded linker to array surface; dsDNA, one strand shown. Put shortly: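 Binding signal here means per-feature fluorescence intensity in arbitrary units. The values were read on an Axon 4000B scanner after a custom Agilent array, double-stranded by primer extension with Cy5-dUTP, was incubated with 200 nM protein at 25 °C for 1 h in PBS with 2% BSA, salmon testes DNA and 50 µM zinc acetate, then washed. The proteins were transcription factors with an N-terminal polyhistidine tag and DsRed, expressed in E. coli BL21-CodonPlus and purified on Ni–NTA.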
In the case of “CGTCGACCACCACCACGCTCTTGCCCCTGATGACGCCGTGCGGAGTCACCTAGTGCAG”, the binding signal was 6870 fluorescence intensity (a.u.).
Then “AAAACCTGACTTTGCATCATTAGACGATTTGTCCATTGAACGGAGTCACCTAGTGCAG”, with 3160 fluorescence intensity (a.u.); and “GACTGTACACATGAAGGAACATATGTGCTGAAATACTGTACGGAGTCACCTAGTGCAG”, with 26100 fluorescence intensity (a.u.); and “AATCCATAATTAGAGAATGTTTACTGTAGCATCACATAGGCGGAGTCACCTAGTGCAG”, with 3290 fluorescence intensity (a.u.).
Consider “CCACGCTAAAATTGGAAGTTTGACTAAAATTAGAAGTTTACGGAGTCACCTAGTGCAG”, for which the binding signal was 60200 fluorescence intensity (a.u.).
Then “GCGCCCCATCCACGCGTCATGCATCCACGTCGGGGCTGCACGGAGTCACCTAGTGCAG”, with 11600 fluorescence intensity (a.u.); and “GTAGAAAGCAGGGATAAAGTATTGGTGGAGATGTCACGCCCGGAGTCACCTAGTGCAG”, with 3560 fluorescence intensity (a.u.).
Then “AGCTCACCGCATTGTAAAGGCCCTTACTAATCTTAGCAAGCGGAGTCACCTAGTGCAG”, with 40300 fluorescence intensity (a.u.); and “GACGCGTACGCACGGTGGGACGCGGTGGTGGGGTGCTGGGCGGAGTCACCTAGTGCAG”, with 3920 fluorescence intensity (a.u.); and “CTGACGAGCAGAACATTAGCTATCCTATCCAGAATAGTTTCGGAGTCACCTAGTGCAG”, with 47400 fluorescence intensity (a.u.).
Next, “ACCAAACACCGCAAAATAAACAGTCATCCTCCGCACCGCGCGGAGTCACCTAGTGCAG”: 4480 fluorescence intensity (a.u.).
For the sequence “CGCCGCCACAACCGCGCGCCGTCACCGCCGCGTGCCGTCACGGAGTCACCTAGTGCAG”, the binding signal was 5070 fluorescence intensity (a.u.).
In the case of “GGCAGCCATTCCCACCGCGCCACACGCGCCACACGCCCCGCGGAGTCACCTAGTGCAG”, the binding signal is 3240 fluorescence intensity (a.u.).
As to “GAATAATTTATTAAATAATTTATAAATCCTGAAACGAAAACGGAGTCACCTAGTGCAG”, the binding signal was 3520 fluorescence intensity (a.u.).
Next, “AAAAGCAAAAGCAAAAGAAACACGTCCTTATTCCTCTCTCCGGAGTCACCTAGTGCAG”: 3910 fluorescence intensity (a.u.).
Take “AGTGCTTTATTTTGCTGATTCATTGTTAAAATTGCCTCTACGGAGTCACCTAGTGCAG”: the binding signal was 5500 fluorescence intensity (a.u.).
Next, “CCCTCGCCGCCACGGCGAACCCCTCGCCGCCGCCACCGCCCGGAGTCACCTAGTGCAG”: 3570 fluorescence intensity (a.u.).
Then “CAAGGGAGCTGGTAACACTCATCATTTCCGTTCTTCAAATCGGAGTCACCTAGTGCAG”, with 3250 fluorescence intensity (a.u.).
Next, “ACACTAATTTCAAGGTTGCTCGTGAGTCATAATCCTGACGCGGAGTCACCTAGTGCAG”: 7720 fluorescence intensity (a.u.); “GCGCCACCTATAAAACGCCCGCGCGCCCCGCGCCGCCTCCCGGAGTCACCTAGTGCAG”: 40300 fluorescence intensity (a.u.).
In the case of “GCGTCATCATGACATGCCACGTCAGCACATGGAGCGGGTTCGGAGTCACCTAGTGCAG”, the binding signal was 26100 fluorescence intensity (a.u.).
For the sequence “ACCAACAAGGTCGTCGCCGACGACGCCGACGCCGACGCCGCGGAGTCACCTAGTGCAG”, the binding signal is 27600 fluorescence intensity (a.u.).
Then “AAACAAAATAGCATAATCACTCACCGCGTCACACAGCGGGCGGAGTCACCTAGTGCAG”, with 3720 fluorescence intensity (a.u.).
Then “ATACCATATGAGCAAATACGCAGGAATCAGTACTGTATTTCGGAGTCACCTAGTGCAG”, with 39500 fluorescence intensity (a.u.); and “TGATTTTGTTTTAATACATGCAATCTTTCGATCCAATGGCCGGAGTCACCTAGTGCAG”, with 24000 fluorescence intensity (a.u.).
Next, “TTCTAATTACTATTTAAGCTTATCCTAATTAACTCACATGCGGAGTCACCTAGTGCAG”: 3230 fluorescence intensity (a.u.); “TTCTCTCCGTCTTCCTCCAGCACTGAATTTGTCGCTGGCGCGGAGTCACCTAGTGCAG”: 64900 fluorescence intensity (a.u.).
“CCGCGCCGTCCCTCCTGACGCGGCGTCTCGCCGCCGCCGCCGGAGTCACCTAGTGCAG”: the binding signal was 3780 fluorescence intensity (a.u.).
Then “CACACGCAAAGCTGCAAAAGTTGAATTCCATTATTCCACACGGAGTCACCTAGTGCAG”, with 65500 fluorescence intensity (a.u.).
Turning to “GGGACGAGAGGAGCAACGCGCGGGCGCCGGCTGGCAAGAGCGGAGTCACCTAGTGCAG”, the binding signal is 3960 fluorescence intensity (a.u.).
In the case of “CTAATGCCACGTAAGTGCCACGTGGCATGAAAACCGGGTTCGGAGTCACCTAGTGCAG”, the binding signal is 46300 fluorescence intensity (a.u.).
As to “CGCCGCCTCACCAGCGCCACCTCCACCTCCACCTACGTCTCGGAGTCACCTAGTGCAG”, the binding signal was 3270 fluorescence intensity (a.u.).
With “TGAAAATGGTGTTGGCATCATAAAATATTTAACCAACCCCCGGAGTCACCTAGTGCAG”, the binding signal was 3150 fluorescence intensity (a.u.).
As to “CACCGCGACGCACATACCCACCCGCCGGCCACGCACGAGACGGAGTCACCTAGTGCAG”, the binding signal is 4460 fluorescence intensity (a.u.).
Consider “ATTTTCGTGTGCAGTATATGTGTTCCCAACCCTGAGAGCCCGGAGTCACCTAGTGCAG”, for which the binding signal was 3620 fluorescence intensity (a.u.).
Next, “AATATTCTCTGTCTCGGTGTGGTGTCTCTCCTCTGACGGCCGGAGTCACCTAGTGCAG”: 4810 fluorescence intensity (a.u.); “TGGACCTGAACCGAACCACTAAGTAGTAGTACGTGTGAGGCGGAGTCACCTAGTGCAG”: 41100 fluorescence intensity (a.u.); “TCCACCTGGGTTCAAATCCTAGATTTGACACGGGTGCTCGCGGAGTCACCTAGTGCAG”: 4830 fluorescence intensity (a.u.).
Next, “CCGGGGTGTCAGAAATCCAGGCCCACCCGTCAGCGACGCGCGGAGTCACCTAGTGCAG”: 4130 fluorescence intensity (a.u.).
For the sequence “ATCTCTAAACACCAAATTTGACACCGATCCACGTGCACACCGGAGTCACCTAGTGCAG”, the binding signal was 7210 fluorescence intensity (a.u.).
As to “AAACACACTGACACGCATTCGGCCCGTTCCCTCGATGCGTCGGAGTCACCTAGTGCAG”, the binding signal was 5340 fluorescence intensity (a.u.).
With “TGACACCGTCGCCACCTCGCCACCCATCCATTTCCATTGCCGGAGTCACCTAGTGCAG”, the binding signal is 3650 fluorescence intensity (a.u.).
Then “GTATATGCGTCATGTGCGTCTTCCCTGTCACGAGTGCGTGCGGAGTCACCTAGTGCAG”, with 7200 fluorescence intensity (a.u.); and “ATGATGCTGGATTGCTGGATACTGCATCAACATCATTAAGCGGAGTCACCTAGTGCAG”, with 44500 fluorescence intensity (a.u.); and “AGCAACCAAATCTTCCCAATTCTCACTTGCTCCTAGATACCGGAGTCACCTAGTGCAG”, with 3840 fluorescence intensity (a.u.).
Consider “TGAATCCACAGCCACGCCACGCGGCCCATGCCTACGCCTCCGGAGTCACCTAGTGCAG”, for which the binding signal is 4000 fluorescence intensity (a.u.).
